Reference: PubChem BioAssay (NCATS)
Records with an inconclusive call do not appear. Active and inactive are the calls of the source. The call rests on the fitted dose curve; in most records, active means well fitted cell-killing curve with a large enough effect; inconclusive means small, poorly fitted or top-dose-only effect, or effect the other way; inactive means flat fitted curve, though single readings scatter.

How the values were obtained:
Assay in all cases: Primary qHTS to identify gynecologic anti-cancer compounds using libraries of approved drugs and bioactive compounds (AID 1345084); further: nearly all actives have a fitted effect of over 55% in size
[1] = test system: Es-2; details: Gynecologic cancer cell panel viability, ATPlite luminescence, 48 h; series mostly up to 57.5 µM
Procedure, shortened: (§1)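 Cells, 1,000 per well, were allowed to settle for 16 h at 37 C before compound addition. Five concentrations were tested for 48 h, and viability was read by ATPlite luminescence after 15 min at room temperature.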

[2] = test system: HeLa; details: Gynecologic cancer cell panel viability, ATPlite luminescence, 48 h; series mostly up to 57.5 µM
Procedure, shortened: as §1

[3] = test system: Hek293T; details: Gynecologic cancer cell panel viability, ATPlite luminescence, 48 h, control line for the selectivity index; series mostly up to 57.5 µM
Procedure, shortened: as §1

[4] = test system: JEG-3; details: Gynecologic cancer cell panel viability, ATPlite luminescence, 48 h; series mostly up to 57.5 µM
Procedure, shortened: as §1

[5] = test system: OV90; details: Gynecologic cancer cell panel viability, ATPlite luminescence, 48 h; series mostly up to 57.5 µM
Procedure, shortened: as §1

[6] = test system: PA-1; details: Gynecologic cancer cell panel viability, ATPlite luminescence, 48 h; series mostly up to 57.5 µM
Procedure, shortened: as §1

[7] = test system: SKOV3; details: Gynecologic cancer cell panel viability, ATPlite luminescence, 48 h; series mostly up to 57.5 µM
Procedure, shortened: as §1

[8] = test system: Tov-21-G; details: Gynecologic cancer cell panel viability, ATPlite luminescence, 48 h; series mostly up to 57.5 µM
Procedure, shortened: as §1

[9] = test system: Tov112D; details: Gynecologic cancer cell panel viability, ATPlite luminescence, 48 h; series mostly up to 57.5 µM
Procedure, shortened: as §1
On the % scale 0 is the no-effect control and ±100 the full control effect.

C=CC1(C)C=C2C(=O)CC3C(C)(C)CCCC3(C(=O)O)C2(O)CC1 (stereo not drawn)
inactive: Potency [1] | Potency [2] | Potency [3] | Potency [4] | Potency [5] | Potency [6] | Potency [7] | Potency [8] | Potency [9]

C=C1C(O[C@@H]2O[C@H](CO)[C@@H](O)[C@H](O)[C@@H]2O)CC2C(C)(C)C(O)CCC2(C)C1CC/C(C)=C\CO (stereo partly drawn)
inactive: Potency [1] | Potency [2] | Potency [3] | Potency [4] | Potency [5] | Potency [6] | Potency [7] | Potency [8] | Potency [9]

COc1c(C(CC(C)C)OC(C)=O)ccc(Oc2c(O)cc(C)cc2/C=C/C(C)=O)c1C(=O)O (stereo not drawn)
inactive: Potency [1] | Potency [2] | Potency [3] | Potency [4] | Potency [5] | Potency [6] | Potency [7] | Potency [8] | Potency [9]

CC(C)CC(=O)n1cc(C(N)=O)c(=O)cc1C(O)c1ccccc1 (stereo not drawn)
inactive: Potency [1] | Potency [2] | Potency [3] | Potency [4] | Potency [5] | Potency [6] | Potency [7] | Potency [8] | Potency [9]

CC(=O)C1CCC2(C)C3=C(CCC12C)C1(C)CCC(=O)C(C)(C)C1CC3 (stereo not drawn)
inactive: Potency [1] | Potency [2] | Potency [3] | Potency [4] | Potency [5] | Potency [6] | Potency [7] | Potency [8] | Potency [9]

C[C@@H]1O[C@@H](O[C@H]2[C@H](O[C@H]3[C@H](O[C@H]4CC[C@@]5(C=O)C(CC[C@]6(C)C5CC=C5C7CC(C)(C)C[C@@H](O)[C@]7(C)CC[C@]56C)C4(C)C)O[C@H](C(=O)O)[C@@H](O)[C@@H]3O)OC[C@@H](O)[C@@H]2O)[C@H](O)[C@H](O)[C@H]1O (stereo partly drawn)
inactive: activity change, negative = cytotoxicity [1] 9.36% [at 11.6 µM] | activity change, negative = cytotoxicity [2] 2.37% [at 11.6 µM] | activity change, negative = cytotoxicity [3] -7.04% [at 11.6 µM] | activity change, negative = cytotoxicity [4] 9.31% [at 11.6 µM] | activity change, negative = cytotoxicity [5] 6.53% [at 11.6 µM] | activity change, negative = cytotoxicity [6] 13.9% [at 11.6 µM] | activity change, negative = cytotoxicity [7] 13.5% [at 11.6 µM] | activity change, negative = cytotoxicity [8] 8.97% [at 11.6 µM] | activity change, negative = cytotoxicity [9] 15.2% [at 11.6 µM]

Cn1ccnc1CCOC(c1cc2nccc(C(=O)O)c2[nH]1)c1ccccc1Cl (stereo not drawn)
inactive: Potency [1] | Potency [2] | Potency [3] | Potency [4] | Potency [5] | Potency [6] | Potency [7] | Potency [8] | Potency [9]

C=C1CCC2[C@@](C)(C=O)CCC[C@]2(C)[C@H]1CC/C(C)=C/CO (stereo partly drawn)
inactive: Potency [1] | Potency [2] | Potency [3] | Potency [4] | Potency [5] | Potency [6] | Potency [7] | Potency [8] | Potency [9]

C=C(C)C(=O)O[C@H]1C[C@@](C)(OC(C)=O)[C@@]2(O)CC[C@@](C)(O)[C@H](OC(C)=O)[C@@]23OC(=O)C(COC)=C13
inactive: Potency [1] | Potency [2] | Potency [3] | Potency [4] | Potency [5] | Potency [6] | Potency [7] | Potency [8] | Potency [9]

CC(C)[C@@H](C)/C=C/[C@@H](C)[C@H]1CC[C@H]2C3=CC=C4C[C@@H](O)CC[C@]4(C)[C@H]3CC[C@]12C
inactive: Potency [1] | Potency [2] | Potency [3] | Potency [4] | Potency [5] | Potency [6] | Potency [7] | Potency [8] | Potency [9]

CC(=O)Oc1cc2c(s1)CCN([C@H](C(=O)C1CC1)c1ccccc1F)C2
inactive: Potency [1] | Potency [2] | Potency [3] | Potency [4] | Potency [5] | Potency [6] | Potency [7] | Potency [8] | Potency [9]

CC1(CO)CC[C@]2(C(=O)O[C@@H]3O[C@H](CO)[C@@H](O)[C@H](O)[C@H]3O)CC[C@]3(C)C(=CCC4[C@@]5(C)CC[C@H](O[C@@H]6O[C@H](C(=O)O)[C@@H](O)[C@H](O)[C@H]6O)C(C)(C)C5CC[C@]43C)C2C1 (stereo partly drawn)
inactive: activity change, negative = cytotoxicity [1] 8.61% [at 11.6 µM] | activity change, negative = cytotoxicity [2] 8.66% [at 11.6 µM] | activity change, negative = cytotoxicity [3] 11.3% [at 11.6 µM] | activity change, negative = cytotoxicity [4] 10.8% [at 11.6 µM] | activity change, negative = cytotoxicity [5] 2.36% [at 11.6 µM] | activity change, negative = cytotoxicity [6] 28.3% [at 11.6 µM] | activity change, negative = cytotoxicity [7] 13% [at 11.6 µM] | activity change, negative = cytotoxicity [8] 6.77% [at 11.6 µM] | activity change, negative = cytotoxicity [9] 9.6% [at 11.6 µM]

CC(C)=CCc1ccc(Oc2c(O)cc(C)cc2CO)c(C(=O)O)c1O
inactive: Potency [1] | Potency [2] | Potency [3] | Potency [4] | Potency [5] | Potency [6] | Potency [7] | Potency [8] | Potency [9]

O=S(=O)(Nc1ccc(C(O)(C(F)(F)F)C(F)(F)F)cc1)c1cccs1
inactive: Potency [1] | Potency [2] | Potency [3] | Potency [4] | Potency [5] | Potency [6] | Potency [7] | Potency [8] | Potency [9]

O=C(O[C@H]1[C@@H]2C=CO[C@@H](O[C@@H]3O[C@H](CO)[C@@H](O)[C@H](O)[C@H]3O)[C@@H]2[C@@]2(CO)O[C@@H]12)c1ccc(O)c(O)c1
inactive: Potency [1] | Potency [2] | Potency [3] | Potency [4] | Potency [5] | Potency [6] | Potency [7] | Potency [8] | Potency [9]

CC1(C)C(O)CCC2(C)C1C(O)C=C1COC(=O)C12O (stereo not drawn)
inactive: Potency [1] | Potency [2] | Potency [3] | Potency [4] | Potency [5] | Potency [6] | Potency [7] | Potency [8] | Potency [9]

CC(=O)OC1C(O)C(C)=C(CCC(C)CC(=O)O)C2(C)CCCC(C)(C)C12 (stereo not drawn)
inactive: Potency [1] | Potency [2] | Potency [3] | Potency [4] | Potency [5] | Potency [6] | Potency [7] | Potency [8] | Potency [9]
